# Assay results: the antibiotic and cytotoxicity screens of Wong et al. (2023)
# Hit rate of the full screen: of about 39,000 compounds, about 3,300 (8.5%) were called active. Only a selection was taken, and actives are over-represented in it overall.
# Tested on: HepG2
# Assay: cytotoxicity call (relative viability < 0.9)
# Conditions: 10 µM
row,SMILES,cytotoxicity call
1,C[C@@H]1CN([C@H](C)CO)C(=O)c2cc(NS(=O)(=O)c3ccc(Cl)cc3)ccc2O[C@@H]1CN(C)Cc1ccc(Cl)c(Cl)c1,active
2,COc1ccc(CN(C)C[C@@H]2Oc3ccc(NC(=O)CCCN(C)C)cc3C(=O)N([C@H](C)CO)C[C@H]2C)cc1,inactive
3,COc1ccc(NC(=O)Nc2ccc3c(c2)CC(=O)N([C@H](C)CO)C[C@H](C)[C@H](CN(C)C(=O)Nc2ccc(C(F)(F)F)cc2)O3)cc1,inactive
4,COc1ccc(NC(=O)N(C)C[C@H]2OCCCC[C@@H](C)Oc3ccc(NC(=O)c4ccccc4)cc3C(=O)N([C@@H](C)CO)C[C@@H]2C)cc1,inactive
5,COc1ccc2c3c([nH]c2c1)[C@@H](CO)N(Cc1ccc(cc1)Cl)C[C@]13CCN(CC1)Cc1nccs1,inactive
6,C[C@H]1CN([C@@H](C)CO)S(=O)(=O)c2ccc(C#CC3(O)CCCC3)cc2O[C@H]1CN(C)C(=O)Nc1ccccc1,inactive
7,C[C@@H]1CN([C@@H](C)CO)C(=O)c2cc(NC(=O)c3ccncc3)ccc2O[C@@H](C)CCCCO[C@H]1CN(C)S(C)(=O)=O,inactive
8,CC(=O)[C@]1(N)Cc2c(O)c3c(c(O)c2[C@@H](O[C@H]2C[C@H](O)[C@H](O)CO2)C1)C(=O)c1ccccc1C3=O,active
9,O=C(O)c1ccc(N[C@@H]2O[C@H](CO)[C@@H](O)[C@H](O)[C@H]2O)cc1,inactive
10,CN1CCN(C(=O)C[C@H]2CC[C@H]3[C@@H](COC[C@H](O)CN3C(=O)C3CCOCC3)O2)CC1,inactive
11,O=C(C1=C[C@H](c2coc3ccccc3c2=O)C[C@H](OCCCCO)O1)N1CCOCCOCCOCCOCC1,inactive
12,Cc1ccc(S(=O)(=O)Nc2ccc3c(c2)C(=O)N([C@H](C)CO)C[C@H](C)[C@@H](CN(C)Cc2ccc(C(F)(F)F)cc2)OCCCC[C@H](C)O3)cc1,active
13,C[C@H]1CCCCO[C@@H](CN(C)C(=O)Nc2ccc(C(F)(F)F)cc2)[C@@H](C)CN([C@@H](C)CO)C(=O)c2cc(N(C)C)ccc2O1,inactive
14,Cc1ccc(S(=O)(=O)Nc2ccc3c(c2)C(=O)N([C@H](C)CO)C[C@H](C)[C@@H](CN(C)Cc2ccc4c(c2)OCO4)OCCCC[C@H](C)O3)cc1,inactive
15,C[C@@H]1CN([C@H](C)CO)C(=O)Cc2cc(NC(=O)CCCCCC(=O)Nc3ccccc3N)ccc2O[C@H]1CN(C)Cc1ccc(Oc2ccccc2)cc1,inactive
16,C[C@@H]1CN([C@@H](C)CO)C(=O)c2cc(NC(=O)c3ccncc3)ccc2O[C@@H](C)CCCCO[C@@H]1CN(C)C(=O)NC1CCCCC1,active
17,O=C(CCCN1CCC(O)(c2ccc(Cl)cc2)CC1)c1ccc(F)cc1,active
18,C[C@@H]1CN([C@@H](C)CO)C(=O)c2cccc(NC(=O)Nc3ccc(C(F)(F)F)cc3)c2O[C@@H]1CN(C)S(=O)(=O)c1ccc(Cl)cc1,inactive
19,C[C@H](CO)N1C[C@H](C)[C@H](CN(C)Cc2ccc(C(=O)Nc3ccccc3N)cc2)OCc2cnnn2CCCC1=O,inactive
20,CN1CCN(C(=O)C[C@@H]2CC[C@H]3[C@@H](COC[C@@H](O)CN3S(=O)(=O)c3cccc(Cl)c3)O2)CC1,inactive
21,C[C@H](CO)N1C[C@H](C)[C@H](CN(C)Cc2ccccc2)OCCCC[C@H](C)Oc2ccc(NC(=O)Nc3ccccc3)cc2C1=O,inactive
22,COCC(=O)N(C)C[C@@H]1Oc2cc(C#C[C@H](C)O)ccc2S(=O)(=O)N([C@H](C)CO)C[C@@H]1C,inactive
23,C[C@H]1CN([C@@H](C)CO)S(=O)(=O)c2ccc(-c3ccncc3)cc2O[C@@H]1CN(C)Cc1ccc(Oc2ccccc2)cc1,inactive
24,COc1ccc(NC(=O)Nc2ccc3c(c2)C(=O)N([C@@H](C)CO)C[C@H](C)[C@H](CN(C)C(=O)NC2CCCCC2)OCCCC[C@@H](C)O3)cc1,inactive

row,SMILES,cytotoxicity call
1,C[C@@H]1CCCCO[C@@H](CN(C)C(=O)Cc2ccccc2)[C@@H](C)CN([C@@H](C)CO)C(=O)c2cc(NC(=O)NC3CCCCC3)ccc2O1,inactive
2,C[C@@H]1CN([C@@H](C)CO)C(=O)Cc2cc(NC(=O)C3CCCCC3)ccc2O[C@@H]1CN(C)Cc1ccc(-c2ccccc2)cc1,active
3,COc1ccc(S(=O)(=O)Nc2ccc3c(c2)C(=O)N([C@@H](C)CO)C[C@H](C)[C@@H](CN(C)CC2CCCCC2)OCCCC[C@H](C)O3)cc1,inactive
4,C[C@H]1CCCCO[C@H](CN(C)C(=O)Nc2ccc3c(c2)OCO3)[C@@H](C)CN([C@@H](C)CO)C(=O)c2cc(NC(=O)Nc3ccc(C(F)(F)F)cc3)ccc2O1,inactive
5,C[C@H]1CN([C@@H](C)CO)C(=O)Cc2cc(NC(=O)Cc3ccccc3)ccc2O[C@H]1CN(C)Cc1ccc(C(F)(F)F)cc1,inactive
6,O=S(=O)([O-])c1cc(I)c(O)c2ncccc12.[Na+],active
7,COc1cccc(C#Cc2ccc3c(c2)O[C@H](CN(C)C(C)=O)[C@H](C)CN([C@@H](C)CO)S3(=O)=O)c1,inactive
8,C[C@@H]1CCCCO[C@H](CN(C)Cc2ccc(C(=O)Nc3ccccc3N)cc2)[C@@H](C)CN([C@H](C)CO)C(=O)c2cc(NS(=O)(=O)c3cccs3)ccc2O1,inactive
9,COc1ccc([C@H]([C@H](Cc2ccccc2)OC(C)=O)N(C/C=C/[C@@H](OC(C)=O)c2ccccc2)[C@@H](Cc2ccccc2)C(OC)OC)cc1,active
10,Cc1ccc(S(=O)(=O)Nc2ccc3c(c2)CC(=O)N([C@H](C)CO)C[C@H](C)[C@@H](CN(C)Cc2ccc(Cl)c(Cl)c2)O3)cc1,inactive
11,COc1cc2c(cc1OC)-c1onc(-c3ccc(OCCO[Si](C(C)C)(C(C)C)C(C)C)cc3)c1CCCN(C[C@@H](C)OC(=O)NCCCCCC(=O)NO)CC2,active
12,CO[C@@]12[C@H](COC(N)=O)C3=C(C(=O)C(C)=C(N)C3=O)N1C[C@@H]1N[C@@H]12,inactive
13,C[C@@H]1CCCCO[C@H](CN(C)C(=O)C2CCCCC2)[C@H](C)CN([C@@H](C)CO)C(=O)c2cc(NC(=O)Cc3ccccc3)ccc2O1,inactive
14,CCOc1ccc2nc(S(N)(=O)=O)sc2c1,inactive
15,Cc1noc(C)c1NC(=O)Nc1ccc2c(c1)CC(=O)N([C@@H](C)CO)C[C@H](C)[C@H](CN(C)Cc1ccc(-c3ccccc3)cc1)O2,inactive
16,Cc1ccc(S(=O)(=O)N2C[C@@H](O)COC[C@H]3O[C@H](CC(=O)NCc4ccc5c(c4)OCO5)CC[C@@H]32)cc1,inactive
17,C[C@@H]1CN([C@@H](C)CO)C(=O)c2cccc(NS(=O)(=O)c3ccccc3)c2O[C@@H]1CN(C)S(=O)(=O)c1cn(C)cn1,inactive
18,C[C@H](CO)N1C[C@H](C)[C@@H](CN(C)S(C)(=O)=O)Oc2ccc(NC(=O)NC3CCCCC3)cc2C1=O,inactive
19,CC(C)CCC(=O)N1C[C@@H]2c3nc(N4CCOCC4)ncc3CS(=O)(=O)[C@H]2C1,inactive
20,C[C@@H]1CCCCO[C@@H](CN(C)C(=O)c2ccncc2)[C@@H](C)CN([C@@H](C)CO)C(=O)c2cc(NS(=O)(=O)c3cn(C)cn3)ccc2O1,inactive
21,Cc1ccccc1S(=O)(=O)N1C[C@H](O)COC[C@H]2O[C@H](CC(=O)N3CCC(Cc4ccccc4)CC3)CC[C@@H]21,active
22,C[C@@H]1CN([C@@H](C)CO)C(=O)CCCn2nncc2CO[C@H]1CN(C)Cc1ccc2c(c1)OCCN2C,inactive
23,COCCOC(=O)N1C(=O)[C@@]2(c3cc(C#CCCO)ccc31)[C@H](c1ccccc1OCCO)N1[C@H](c3ccccc3)[C@H](c3ccccc3)OC(=O)[C@H]1[C@@H]2C(=O)N1CCc2cc(OC)c(OC)cc2C1,inactive
